# Measured values from PubChem BioAssay (NCATS).
# Several values for one entry are separate records, joined by “and”; a condition that tells them apart may be missing. Identical values can stand only once. Records with an inconclusive call do not appear. Activity calls are given as the source filed them. The call rests on the fitted dose curve; in most records, active means well fitted inhibition curve with a large enough effect; inconclusive means small, poorly fitted or top-dose-only effect; inactive means no such curve, though single readings can be large or run the other way.
# Assay: Primary qHTS for inhibitors of nuclear receptor binding SET domain protein 2 (NSD2) in an RCH-ACV wild type WT cells (2C) (AID 1645877); further: nearly all actives have a fitted effect of over 70% in size
# Settings: RCH-ACV (leukaemia line) NSD2 WT (2C) viability, CellTiter-Glo, 72 h; series mostly up to 44.9 µM; activity change, negative = cell killing: at the top concentration
# On the % scale 0 is the no-effect control and ±100 the full control effect; potency means the concentration at half of the fitted maximal effect.
Compound,outcome,"activity change, negative = cell killing",Potency
CCOC(=O)C(=O)c1csc(NC=O)n1,inactive,–,–
CN1C(=O)CC(C)(c2ccccc2)C1=O (configuration not stated),–,-8.06% (inactive),–
CCOc1ccc(NS(=O)(=O)c2ccc(N)cc2)nn1,–,-0.165% (inactive),–
CC(=O)Oc1ccc(C2(c3ccc(OC(C)=O)cc3)Oc3ccccc3NC2=O)cc1,–,–,10.3 µM (active)
O=C(Oc1ccccc1)c1ccccc1O,inactive,–,–
CCCOc1ccc2c(c1)CC[C@@H]1[C@@H]2CC[C@]2(C)C(OC)CC[C@@H]12 (some centres not stated),inactive,–,–
O=P(O)(O)OCC(O)CO (configuration not stated),–,-5.51% (inactive),–
O=[N+]([O-])c1ccc(O)c2ncccc12,–,–,841 nM (active) and 6.61 µM (active)
COC(=O)c1ccc(NC(C)=O)cc1OC,–,-4.27% (inactive),–
Nc1ccc(O)cc1,–,1.82% (inactive),–
COc1cc(C(=O)NC2CCCNC2)cc(OC)c1OC (configuration not stated),–,-8.52% (inactive),–
CN(C)CCN(Cc1ccsc1)c1ccccn1,–,5.27% (inactive),–
CCCCC(O)/C=C(C)/C=C/C=C/C(=O)N1CCCC1=O (configuration not stated),–,6.71% (inactive),–
CCOc1ccccc1OCC1CNCCO1 (configuration not stated),–,3.57% (inactive),–
CCS(=O)(=O)c1ccc(OC)c(C(=O)OC)c1,inactive,–,–
CN1C(CSCC(F)(F)F)Nc2cc(Cl)c(S(N)(=O)=O)cc2S1(=O)=O (configuration not stated),–,-16.1% (inactive),–
Cc1cc2nc3ccc(=[N+](C)C)cc-3sc2cc1N,–,–,1.06 µM (active)
N#CC1(c2ccc(F)cc2)CCC(=O)CC1,–,6.6% (inactive),–
O=C1CC2(CCCC2)CC(=O)N1CCNCC1COc2ccccc2O1 (configuration not stated),–,-4.89% (inactive),–
COc1ccc(/C(C)=C/C(=O)O)c(OC)c1,inactive,–,–
CC(C)CCCC(C)NCCC(C)C (configuration not stated),–,-4.87% (inactive),–
Cc1ccccc1C(=O)N1CC/C(=N\OS(=O)(=O)O)c2ccc(Cl)cc21,–,-9.17% (inactive),–
